The text below walks through data of PubChem BioAssay AID652057 (Broad Institute, 2013).

Molecules are shown by their SMILES. Among all 1,400 compounds or so, about 1,000 (71%) were called active. So high a share suggests a set chosen from earlier hits. Only a sample is shown. Entries that show only a call come without a potency. Potency and affinity values are given separately. Unmarked numbers belong to inactive results. How the calls were made is not given here.

The assay is described as follows: inhibitors of HIV Env-driven cell fusion, dose response, cherry-pick (AID 652057). To be noted: HeLa-JRFL Env/CEM21 cell fusion, luciferase; series mostly up to 35 µM.
With `Cc1onc(-c2ccccc2)c1C(=O)Nc1ccc(Br)cc1Cl`, the activity change, negative = inhibition entry is “inactive”.

`Cc1onc(-c2ccccc2)c1C(=O)NC(=S)NNC(=O)c1ccc(O)cc1`: the activity change, negative = inhibition result is “inactive”.

In the case of `O=C(C[C@@H]1C[C@@H]2c3cc(NC(=O)C4CCC4)ccc3O[C@@H]2[C@@H](CO)O1)NCC(F)(F)F`, the activity change, negative = inhibition entry is “inactive”.

`Cc1ccc(S(=O)(=O)N(C)c2ccc(C(=O)N3CCN(Cc4ccc5c(c4)OCO5)CC3)cc2)cc1`: the activity change, negative = inhibition entry was “inactive”.

`c1ccc2c(c1)OCC(CNc1ncnc3nc[nH]c13)O2` (stereo unspecified): the activity change, negative = inhibition entry was “inactive”.

As to `Cc1nc2sc(C(c3ccco3)N3CCC(Cc4ccccc4)CC3)c(O)n2n1` (stereo unspecified), the activity change, negative = inhibition result was “inactive”.

Consider `Cc1cc(C)c(CN2CCN(C(=O)Cn3cnc4c(NCc5ccccc5)ncnc43)CC2)c(C)c1`, for which the activity change, negative = inhibition result was “inactive”.

For `N#Cc1c(NCc2ccccc2)ccnc1NCc1cccnc1`, the activity change, negative = inhibition result is “inactive”.

Consider `C[C@@H]1CN([C@@H](C)CO)C(=O)c2cc(C3=CCCC3)cnc2O[C@@H]1CN(C)Cc1ccc(C(=O)O)cc1`, for which the activity change, negative = inhibition result is “inactive”.

On to `C[C@H]1CN([C@@H](C)CO)C(=O)c2cccc(NC(=O)Nc3ccc(C(F)(F)F)cc3)c2O[C@H]1CN(C)S(=O)(=O)c1ccccc1`, for which the activity change, negative = inhibition result is “inactive”.

As for `Cc1cc(C(=O)NC2CCCc3c2cnn3-c2ccc(C(C)(C)C)cc2)nn1C` (stereo unspecified), the activity change, negative = inhibition entry was “inactive”.

As to `c1coc(CNc2c3c(nc4ccccc24)CCC3)c1`, the activity change, negative = inhibition entry is “inactive”.

`C[C@H](CO)N1C[C@H](C)[C@@H](CN(C)S(=O)(=O)c2ccc(F)cc2)Oc2ccc(NS(=O)(=O)c3cn(C)cn3)cc2CC1=O`: the activity change, negative = inhibition entry is “inactive”.

For the compound `O=C(c1cc(COc2cccc(C(F)(F)F)c2)on1)N1CCC(c2ccncc2)CC1`, the activity change, negative = inhibition result was “inactive”.

Regarding `CCC(=O)N(C)C(c1ccccc1Cl)c1nnnn1-c1c(C)cccc1C` (stereo unspecified), the activity change, negative = inhibition result is “inactive”.

`O=C(c1ccc(S(=O)(=O)Nc2ccc(F)cc2)cc1)N1CCN(C(=O)c2ccco2)CC1`: the activity change, negative = inhibition result is “inactive”.

Turning to `Cc1cc(C)nc(/N=C(\N)Nc2ccc(CC(=O)OC(C)C)cc2)n1`, the activity change, negative = inhibition result is “inactive”.

For the compound `O=C(Nc1ccc(CN2CCOCC2)cc1)c1ccc(-c2cccc(Cl)c2)o1`, the activity change, negative = inhibition entry was “inactive”.

As for `C#CCn1c(=O)c2c(ncn2C)n(C)c1=O`, the activity change, negative = inhibition result was “inactive”.

For the compound `CCNC(=O)C[C@@H]1CC[C@@H]2[C@@H](COc3ccc(NC(=O)Cc4cccs4)cc3C(=O)N2C)O1`, the activity change, negative = inhibition entry was “inactive”.

For the compound `CCNC(=O)Nc1ccc2c(c1)C(=O)N(C)[C@@H]1CC[C@@H](CC(=O)NCC3CCCCC3)O[C@@H]1CO2`, the activity change, negative = inhibition result is “inactive”.

As for `Cc1nn(C)cc1NC(=O)C[C@H]1CC[C@@H]2[C@@H](COc3ccc(NC(=O)C4CCC4)cc3C(=O)N2C)O1`, the activity change, negative = inhibition entry is “inactive”.

As to `CCNC(=O)C[C@H]1CC[C@@H]2[C@@H](COc3ccc(NC(=O)Cc4cccs4)cc3C(=O)N2C)O1`, the activity change, negative = inhibition entry is “inactive”.

Regarding `CN1C(=O)c2cc(NC(=O)NC3CCCC3)ccc2OC[C@@H]2O[C@H](CC(=O)NC3CCC3)CC[C@@H]21`, the activity change, negative = inhibition entry is “inactive”.

Consider `COCC(=O)Nc1ccc2c(c1)C(=O)N(C)[C@H]1CC[C@H](CC(=O)NC3CCCC3)O[C@H]1CO2`, for which the activity change, negative = inhibition result is “inactive”.

For the compound `COc1ccc(OC)c(NC(=O)COc2ccc3c(c2)CCC3)c1`, the activity change, negative = inhibition result was “inactive”.

As to `Cc1ccc(S(=O)(=O)N(C)C[C@@H]2Oc3ccc(NS(=O)(=O)c4ccc(Cl)cc4)cc3C(=O)N([C@@H](C)CO)C[C@H]2C)cc1`, the activity change, negative = inhibition entry was “inactive”.

Regarding `Cc1ccc(S(=O)(=O)Nc2ccc3c(c2)C(=O)N([C@H](C)CO)C[C@@H](C)[C@H](CN(C)S(=O)(=O)c2ccc(F)cc2)O3)cc1`, the activity change, negative = inhibition entry is “inactive”.

For the compound `CCNC1CCC(Nc2ccnc3cc(Cl)ccc23)CC1` (stereo unspecified), the activity change, negative = inhibition entry was “inactive”.

As to `COc1ccc(NS(=O)(=O)c2cccc(C(=O)NNC(=O)CNC(=O)c3ccc(C)cc3)c2)cc1`, the activity change, negative = inhibition result is “inactive”.

Turning to `CC(=O)Nc1ccc(C(=O)OCC(=O)NC(=O)NCc2ccccc2)cc1`, the activity change, negative = inhibition result was “inactive”.

For `Cc1ccc(-n2nnnc2SCn2nnc3ccccc3c2=O)c(C)c1`, the activity change, negative = inhibition entry was “inactive”.

Take `COc1ccccc1CN(C)C(=O)CN1CCN(C(=O)c2cccs2)CC1`: the activity change, negative = inhibition result is “inactive”.

For `C[C@@H]1CN([C@@H](C)CO)S(=O)(=O)c2ccc(-c3ccc(F)cc3)cc2O[C@H]1CN(C)C(=O)C1CCCCC1`, the activity change, negative = inhibition result is “inactive”.

On to `CC(=O)OC1c2ccccc2C(=O)N1c1ccccc1C` (stereo unspecified), for which the activity change, negative = inhibition entry was “inactive”.

Take `CNC[C@H]1Oc2c(NC(=O)Nc3cccc4ccccc34)cccc2C(=O)N([C@H](C)CO)C[C@H]1C`: the activity change, negative = inhibition entry is “inactive”.

Turning to `Cc1sc2ncnc(N3CCN(S(=O)(=O)c4ccc(Br)cc4)CC3)c2c1C`, the activity change, negative = inhibition result is “inactive”.

For `COc1cc(-c2cc(OC)c(O)c(OC)c2)cc(OC)c1O`, the activity change, negative = inhibition result was “inactive”.

As for `O=C(Nc1ccc(F)cc1)Nc1ccc2c(c1)[C@@H]1C[C@H](CC(=O)N3CCCCC3)O[C@H](CO)[C@@H]1O2`, the activity change, negative = inhibition entry was “inactive”.

On to `COC(=O)C[C@H]1C=C[C@H](NC(=O)c2ccccn2)[C@@H](CO)O1`, for which the activity change, negative = inhibition result is “inactive”.

As for `O=C(C[C@@H]1C=C[C@@H](NC(=O)c2ccccc2)[C@H](CO)O1)NCc1ccc(Oc2ccccc2)cc1`, the activity change, negative = inhibition entry was “inactive”.

Turning to `COc1ccc(CCCC(=O)NCCc2ccccc2)c(C)c1`, the activity change, negative = inhibition result is “inactive”.

Take `COCc1[nH]nc2c1C(c1ccc(F)cc1)N(Cc1ccccc1)C2=O` (stereo unspecified): the activity change, negative = inhibition result was “inactive”.

As for `COc1ccccc1-c1c(-c2ccc(O)cc2O)n[nH]c1C(F)(F)F`, the activity change, negative = inhibition result was “inactive”.

As for `CNc1nc2c(c(=O)n(C)c(=O)n2C)n1Cc1ccccc1`, the activity change, negative = inhibition entry is “inactive”.

Consider `CCCCn1c(CN(C)Cc2ccccc2)nc2c1c(=O)n(C)c(=O)n2C`, for which the activity change, negative = inhibition result was “inactive”.

As for `C=CCNc1nc2c(c(=O)n(C)c(=O)n2C)n1CCCCCC`, the activity change, negative = inhibition result is “inactive”.

Take `CC(C)NC(=O)N(C)C[C@@H]1Oc2ccc(NC(=O)C3CC3)cc2CC(=O)N([C@H](C)CO)C[C@H]1C`: the activity change, negative = inhibition entry is “inactive”.

Take `CC(C)NC(=O)N(C)C[C@@H]1Oc2ccc(NC(=O)C3CC3)cc2CC(=O)N([C@@H](C)CO)C[C@@H]1C`: the activity change, negative = inhibition entry was “inactive”.

Turning to `Cc1cc(Oc2ccc(C#N)cc2)nc(NCc2ccccc2)n1`, the activity change, negative = inhibition result was “inactive”.

For `c1ccc(CSc2nnc([C@@H]3CCCN3)o2)cc1`, the activity change, negative = inhibition entry was “inactive”.
